# The list is not random: actives were taken first. Their share in the collection is about 5.9%.
# GLP1R cytotox: qHTS of GLP-1 Receptor Inverse Agonists: Cytotox Screen | Potency, µM (series often up to 38.3 µM), without a hit: at the top dose activity change, negative = inhibition, actives largely listed as inhibitors | HEK293 cAMP-luciferase reporter cells, luminescence, 24 h | 0.13% of 410,000 active | AID 624418, 2012;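 further: loss of luciferase light is scored as toxicity; on the % scale 0 is the no-effect control and ±100 the full control effect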
#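 Luminescence readout: signal drop marks cytotoxicity. Plated cells grew 12 h at 37 °C, 5% CO2, received 23 nL compound for 24 h, then got luciferase reagent, read after 12 min at RT.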
# VP16 counter: VP16 counterscreen qHTS for inhibitors of ROR gamma transcriptional activity; Drosophila S2 Gal4-VP16 UAS-luciferase, luminescence, 20 h; 3.5% of 310,000 active; Potency, µM (doses to about 53.6 µM), without a hit: top-dose activity, negative = inhibition, actives largely listed as inhibitors;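 further: Gal4-VP16 expression switched on by copper sulfate through the metallothionein promoter; on the % scale 0 is the no-effect control and ±100 the full control effect; nearly all actives have a fitted effect of over 50% in size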
# GLP-1R agonist: qHTS of GLP-1 Receptor Agonists. HEK293 GLP-1R CRE-luciferase, luminescence, 4-6 h; cells express a hypersensitive GLP-1R form. Potency, µM (top dose mostly 45.6 µM), for the others: at the highest dose activation, most hits filed as activators. AID 624172, 2012. Glucagon-like peptide 1 receptor (Homo sapiens), P43220. 0.007% of 380,000 active; further: % of control where 0% means no effect
# RORgamma inh: qHTS for inhibitors of ROR gamma transcriptional activity | Drosophila S2 Gal4-RORgamma UAS-luciferase reporter, 20 h | 5.4% of 310,000 active | Nuclear receptor ROR-gamma (Mus musculus), P51450 | Potency, µM (series often up to 53.6 µM), inactives show at the highest dose activity change, negative = inhibition, usual class: inhibitors; further: on the % scale 0 is the no-effect control and ±100 the full control effect; nearly all actives have a fitted effect of over 60% in size
# Target sequence (P51450 whole entry, looked up, the tested form may be a part): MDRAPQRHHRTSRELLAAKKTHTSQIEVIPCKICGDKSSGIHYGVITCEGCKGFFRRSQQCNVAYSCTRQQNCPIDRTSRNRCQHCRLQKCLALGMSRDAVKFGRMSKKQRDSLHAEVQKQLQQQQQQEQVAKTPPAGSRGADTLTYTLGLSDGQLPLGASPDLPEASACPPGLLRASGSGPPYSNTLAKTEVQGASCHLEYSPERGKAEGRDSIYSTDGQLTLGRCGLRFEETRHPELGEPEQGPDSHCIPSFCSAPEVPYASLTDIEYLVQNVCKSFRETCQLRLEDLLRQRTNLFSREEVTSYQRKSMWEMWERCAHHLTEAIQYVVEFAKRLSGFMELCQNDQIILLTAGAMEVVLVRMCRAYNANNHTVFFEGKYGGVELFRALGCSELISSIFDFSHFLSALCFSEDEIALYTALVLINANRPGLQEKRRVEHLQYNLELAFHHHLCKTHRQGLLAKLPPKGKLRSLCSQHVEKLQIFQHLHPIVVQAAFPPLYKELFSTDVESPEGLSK
#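 Luciferase reporter read in Schneider cells carrying Gal4-RORγ (mouse) and UAS-Photinus luciferase; cells given compound 1 h before 700 uM copper sulfate induction, then incubated 20 h at ambient temperature.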
# GLP1R inv ag: qHTS of GLP-1 Receptor Inverse Agonists (Inhibition Mode); Potency, µM (doses to about 38.3 µM), inactives show top-dose activity change, negative = inhibition, actives largely listed as inhibitors; 1.6% of 410,000 active; HEK293 GLP-1R CRE-luciferase, luminescence, 24 h; GLP-1R form is constitutively active; further: on the % scale 0 is the no-effect control and ±100 the full control effect; nearly all actives have a fitted effect of over 55% in size
#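 HEK293 cells stably co-expressing a cAMP-responsive luciferase reporter and constitutively active GLP-1R were seeded, incubated 12 h, then exposed to compounds for 24 h at 37 C. Luminescence was read 12 min after detection reagent; inverse agonists lower signal.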
# Active calls of the source: *; ? = inconclusive; nt = no result given; [ ] = remark or other dose. The call rests on the fitted dose curve; in most records, active means well fitted curve in the direction sought with a large enough effect; inconclusive means small, poorly fitted or top-dose-only effect, or another doubt; inactive means no such curve, though single readings can be large; an effect the other way counts as inactive or inconclusive. Potency means the concentration at half of the fitted maximal effect.
SMILES,GLP1R cytotox,VP16 counter,GLP-1R agonist,RORgamma inh,GLP1R inv ag
O=C(Nc1ccc(S(=O)(=O)N2CCCC2)cc1)c1ccccc1,-5.4%,nt,7.6%,nt,-14.0%
CC(C)N(Cc1nc(-c2ccc(Cl)cc2)no1)Cc1nccn1C,-6.1%,?,0.3%,5.01µM*,?
COc1ccc(C2CC(c3c(O)n(C4CCCCC4)c(=O)[nH]c3=O)=Nc3ccccc3S2)cc1 (stereo not given),-0.2%,nt,nt,nt,-1.6%
S=C(NCC1CC1)N/N=C/c1ccccc1Cl,?,?,12.8%,5.62µM*,?
CCCC1=NN(C(=O)C(=O)Nc2ccc(Br)cc2)C(O)(C(F)(F)F)C1 (stereo not given),?,5.01µM*,12.4%,0.794µM*,7.08µM*
COc1ccc(CNC(=O)C2CCN(C(=O)c3ccc(-n4ccc5ccccc54)s3)CC2)cc1,-10.1%,nt,nt,nt,?
COc1ccccc1Cc1nc2ccccc2nc1SCC(=O)NCc1ccc(F)cc1,-2.8%,nt,nt,nt,-5.5%
CN(C)c1nc(NCc2ccccc2)nc(N/N=C/c2ccc(Br)cc2)n1,3.8%,12.6µM*,4.0%,2.82µM*,-3.6%
O=C(N/N=C/c1c[nH]c2ccccc12)c1[nH]c2ccc(Br)cc2c1-c1ccccc1,-23.7%,?,10.1%,15.8µM*,?
O=C(N/N=C/c1ccc2c(c1)OCCO2)c1ccncc1,-23.0%,0.1%,8.8%,-4.3%,12.8%
CO[C@H]1COC(=O)C/C=C\[C@H](C)[C@@H](OC)COC(=O)[C@H](Cc2ccccc2)NC(=O)C/C=C\[C@@H]1C,nt,0.4%[10 µM],nt,-8.6%[10 µM],nt
Cc1ccc(Cn2ncc3c(NN)ncnc32)cc1,?,?,14.3%,12.6µM*,26.5%
CCC(CC)c1nnc(NC(=O)C2COc3ccccc3O2)s1 (stereo not given),-2.8%,-26.0%,-11.0%,10µM*,?
CCOc1cc(/C=C2/C(=N)N3C=CSC3=NC2=O)ccc1OCCCOc1ccccc1C,8.0%,?,10.9%,-71.2%,?
CN(C)CCN1C(=O)C2C(C(=O)Nc3cc(Cl)cc(Cl)c3)C3C=CC2(O3)C1C(=O)NC1CCCCC1 (stereo not given),-2.4%,2.8%,0.1%,9.2%,10µM*
O=C(c1ccccc1)c1ccc2nc(Nc3ccccc3Cl)c3nncn3c2c1,18.7%,nt,nt,nt,25.8%
COc1ccc2c(C(=S)N(C)CC(=O)O)cccc2c1C(F)(F)F,nt,nt,-4.0%,nt,nt
Cc1nc2ccc(NC(=O)c3ccc(Cl)c(NC(=O)c4cccs4)c3)cc2s1,5.1%,-8.9%,2.6%,21.5%,2.2%
COc1cc(/C=C(\C#N)c2nc3c(s2)CCCC3)ccc1O,nt,?,nt,8.91µM*,nt
O=C(N/N=C/c1c[nH]c2ccccc12)c1ccccc1,-5.3%,nt,-6.9%,nt,14.0%
Cc1cc(C)nc(Nc2nc(-c3ccccc3)cs2)n1,0.5%,?,-0.1%,4.47µM*,?
CN1CC(=O)NC1=NC(=O)C12CC3CC(CC(C3)C1)C2,-15.5%,3.98µM*,-0.8%,2.24µM*,?
CCCCCCCCCn1c2c(c(=N)c3c1CCC3)CCC2,?,?,-36.1%,61.7%,?
COc1ccc(-c2nnc(SCC(=O)NCc3ccco3)o2)cc1,-15.1%,?,0.1%,0.562µM*,0.0%
Cc1cc2nn(-c3ccccc3)nc2cc1NC(=O)COc1ccc(Cl)cc1,-1.0%,nt,nt,nt,15.3%
CC(=O)N1CCc2c(sc3c2c(=O)n(-c2ccccc2Cl)c(=O)n3Cc2cccc(C)c2)C1,-8.7%,nt,nt,nt,4.2%
COc1ccc(-c2nc(Cn3c(SCc4ccc(C)cc4)nc4cccnc43)c(C)o2)cc1OC,-22.4%,nt,nt,nt,10µM*
O=C(Nc1ccc2c(c1)CCC2)c1cc(S(=O)(=O)Nc2ccc(F)cc2)c(Cl)cc1Cl,-0.1%,6.31µM*,-18.5%,?,?
